Experimental data as given in PubChem BioAssay (Tox21).
Inconclusive results are not listed. Activity calls are given as the source filed them. Unless noted, calls follow the shape of the dose curve; as a rule, active = well fitted curve in the direction sought with a large enough effect in the repeat runs; inconclusive = weak or mixed curves; inactive = no such curve, though single readings can be large; an effect the other way counts as inactive or inconclusive.

Legend:
[1] = qHTS assay to identify small molecule agonists of the vitamin D receptor (VDR) signaling pathway - cell viability counter screen (AID 743224); also: series mostly up to about 63 µM; nearly all actives have a fitted effect of over 50% in size
Procedure, shortened: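 In parallel with the bla FRET readout, cytotoxicity toward VDR-bla cells after 16 h compound exposure was assessed by CellTiter-Glo, with luminescence recorded after a 30 min room-temperature incubation.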

[2] = qHTS assay to identify small molecule antagonists of the vitamin D receptor (VDR) signaling pathway - cell viability counter screen (AID 743225); also: nearly all actives have a fitted effect of over 50% in size
Procedure, shortened: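 Cytotoxicity toward the VDR-bla HEK 293T line was scored by ATP-based CellTiter-Glo luminescence, read in the wells already used for the beta-lactamase readout after 16 h compound treatment under 3 nM 1-alpha,25-dihydroxyvitamin D3 stimulation.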

[3] = qHTS assay to identify small molecule agonists of the NFkB signaling pathway (AID 1159509; active = well fitted curve in the direction sought with a large enough effect in the signal ratio in the repeat runs, not every such curve was filed as active; the % refers to the signal ratio; also: series mostly up to about 61 µM)
Procedure, shortened: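 Beta-lactamase reporter assay run in quantitative high-throughput format on an NF-kB-responsive ME-180 line, with 5 hr compound treatment and a FRET-based blue/green fluorescence readout.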

[4] = qHTS assay to identify small molecule agonists of the NFkB signaling pathway - cell viability counter screen (AID 1159515; calls by dose curve; also: series mostly up to about 61 µM; nearly all actives have a fitted effect of over 55% in size)
Procedure, shortened: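 Plate 2,000 NFkB-bla ME-180 cells/well; incubate overnight. Add compounds, 5 hr at 37 C. Add FRET substrate, 1.5 hr RT. Add CellTiter-Glo, 30 min RT; read luminescence.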

[5] = qHTS assay to identify small molecule agonists of the endoplasmic reticulum stress response signaling pathway (AID 1159516; active = well fitted activation curve with a large enough effect in the signal ratio in the repeat runs, not every such curve was filed as active; the % refers to the signal ratio)
Procedure, shortened: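 Beta-lactamase expression from the ER stress response element in HeLa reporter cells is quantified with the LiveBLAzer B/G FRET substrate, read at 405 nm excitation after 2 hr at room temperature, following 5 hr compound treatment at 37 C.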

[6] = qHTS assay to identify small molecule agonists of the endoplasmic reticulum stress response signaling pathway - cell viability counter screen (AID 1159517; calls by dose curve; also: series mostly up to about 61 µM; nearly all actives have a fitted effect of over 50% in size)
Procedure, shortened: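 Steps: seed 1,500 ESRE-bla HeLa cells per well; incubate overnight at 37 C, 5% CO2; add compounds in DMSO for 5 hr; run FRET substrate 2 hr RT; add CellTiter-Glo, wait 30 min, read luminescence.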

[7] = qHTS assay to identify small molecule antagonists of the retinoid-related orphan receptor gamma (ROR-gamma) signaling pathway - cell viability counter screen (AID 1159520); also: nearly all actives have a fitted effect of over 50% in size
Procedure, shortened: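 Tet-on ROR gamma CHO cells were given compounds for 2 hr, then doxycycline hyclate at 1 uM final, and incubated 16 hr at 37 C. Viability was measured as ATP content by CellTiter-Glo luminescence.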

[8] = target: Nuclear receptor ROR-gamma (Homo sapiens) (UniProt P51449); assay: qHTS assay to identify small molecule antagonists of the retinoid-related orphan receptor gamma (ROR-gamma) signaling pathway (AID 1159521)
Procedure, shortened: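 Readout: ONE-Glo luciferase luminescence, 30 min at room temperature. System: Tet-on RORγ CHO, RORE-LUC. Sequence: compound 2 h, doxycycline 1 uM final, 16 h at 37 C.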

[9] = qHTS assay to identify small molecule agonists of the AP-1 signaling pathway - cell viability counter screen (AID 1159525; calls by dose curve; also: nearly all actives have a fitted effect of over 55% in size)
Procedure, shortened: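 Same-well cytotoxicity counter screen of the Tox21 10K library in ME-180 cells. The readout is ATP-dependent luminescence after 5 h compound treatment. Data are normalised to DMSO and tetra n-octyl ammonium bromide controls.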

[10] = qHTS assay to identify small molecule agonists of the AP-1 signaling pathway (AID 1159526; calls by dose curve)
[11] = target: Retinoic acid receptor RXR-alpha (Homo sapiens) (UniProt P19793); assay: qHTS assay to identify small molecule agonists of the RXR signaling pathway (AID 1159527; calls by dose curve; also: nearly all actives have a fitted effect of over 35% in size; also: potency is read from the fitted curve at half-maximal effect)
Retinoic acid receptor RXR-alpha (Homo sapiens), sequence (P19793 whole entry, looked up): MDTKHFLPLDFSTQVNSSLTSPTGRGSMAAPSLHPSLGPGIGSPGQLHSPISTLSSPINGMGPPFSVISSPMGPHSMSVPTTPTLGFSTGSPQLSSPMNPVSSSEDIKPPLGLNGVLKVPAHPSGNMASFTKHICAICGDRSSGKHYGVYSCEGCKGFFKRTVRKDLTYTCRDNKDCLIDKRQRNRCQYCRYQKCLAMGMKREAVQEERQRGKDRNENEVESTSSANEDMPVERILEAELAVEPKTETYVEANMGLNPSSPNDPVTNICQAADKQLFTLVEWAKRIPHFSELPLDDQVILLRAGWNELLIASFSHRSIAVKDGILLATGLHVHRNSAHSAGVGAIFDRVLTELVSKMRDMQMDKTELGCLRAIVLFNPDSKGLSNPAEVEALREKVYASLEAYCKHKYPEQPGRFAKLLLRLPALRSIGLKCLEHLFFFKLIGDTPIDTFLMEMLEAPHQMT
Procedure, shortened: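 Reporter activation is measured as beta-lactamase activity via FRET substrate cleavage (emission 460/530 nm) in HEK 293T cells expressing an RXR-alpha-driven bla construct, following 16 hr compound exposure at 37 C.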

[12] = qHTS assay to identify small molecule agonists of the RXR signaling pathway - cell viability counter screen (AID 1159529)
Procedure, shortened: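 Tox21 10K compounds were tested for cytotoxicity against GeneBLAzer RXR-alpha HEK 293T cells grown in 2% charcoal-stripped FBS. Exposure lasted 16 hr at 37 C, 5% CO2; viability read by CellTiter-Glo luminescence.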

[13] = qHTS assay to identify small molecule antagonists of the retinoid acid receptor (RAR) signaling pathway - cell viability counter screen (AID 1159551); also: nearly all actives have a fitted effect of over 35% in size
Procedure, shortened: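 Viability of C3RL4 cells is quantified from ATP by luminescence after 6 h treatment at 37 C with compounds and 1 uM retinol.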

Measured: Potency

CCC(=O)c1ccccc1
inactive: all assays above

CCCSC(=O)N(CCC)CCC
not listed: [2]
inactive: all other assays above

ClCC(Cl)Cl
not listed: [2]
inactive: all other assays above

CC1CCC(=O)O1 (centres undefined)
not listed: [1]
inactive: all other assays above

COC(=O)C(c1ccccc1)C1CCCCN1 (centres undefined)
inactive: all assays above

COc1cc(OC)nc(NC(=O)NS(=O)(=O)c2ncccc2OCC(F)(F)F)n1
not listed: [2]
inactive: all other assays above

CCC1(c2ccccc2)C(=O)N=C(O)NC1=O (centres undefined)
active: [11] 12 µM
not listed: [2]
inactive: all other assays above

Cc1ncc2n1-c1ccc(Cl)cc1C(c1ccccc1F)=NC2
inactive: all assays above

CCOP(=O)(N=C1SCCS1)OCC
not listed: [1]
inactive: all other assays above

CCc1cc2c(s1)-n1c(C)nnc1CN=C2c1ccccc1Cl
inactive: all assays above
